# Bioassay records as filed in PubChem BioAssay.
# MOR-DOR ag-1: agonists of OPRM1-OPRD1 heterodimerization, primary screen, cell-based, luminescence. cells. activation, % at 9.3 µM. 340,000 tested, 0.3% active. Mu-type opioid receptor (Homo sapiens) + Delta-type opioid receptor (Homo sapiens), …;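 further: 0% = vehicle-treated cells and 100% = reference agonist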
# HTR5A ag ctr: HTR5A agonists in luminescence cell assay, primary screen, counter-screen for OPRM1-OPRD1 heterodimer agonist project, full-deck HTS. cell-based. activation, % at 9.3 µM. 340,000 tested, 0.61% active. AID 504692, 2011; in the data active means activation mostly above about 9.5%, no sharp cut-off; inactive means mostly below about 7.6%;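 further: 0% = cells with vehicle only and 100% = reference agonist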
# HTR5A inv ctr: HTR5A inverse agonists in luminescence cell assay, primary screen, counter-screen for OPRM1-OPRD1 heterodimer inverse agonist project, full-deck HTS | HTR5A cell line, inverse agonism | inhibition, % at 9.3 µM | 340,000 tested, 0.083% active | AID 504634, 2011; in the data active means inhibition mostly above about 23%, no sharp cut-off; inactive means mostly below about 18%;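 further: 0% = cells with DMSO and 100% = no-cell wells with DMSO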
# PolyA inhibitor: polyadenylation inhibitors in yeast reporter cells, primary screen, luminescence, S. cerevisiae; S. cerevisiae SKY197-pL101 polyadenylation reporter, beta-gal luminescence; efflux-impaired pdr1/pdr3 knockout yeast; score 100 = 6 SD above DMSO; activity score, % at 12 µM; 300,000 tested, 0.02% active;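 active means lowest replicate activity score at least 50, where 100 means six control SD above control mean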;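 further: yeast exposed to compound for 9 h at 30 °C; higher score means more reporter readthrough which indicates perturbed polyadenylation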
# MOR-DOR inv ag: inverse agonists of MOR-DOR heterodimerization, primary screen, cell-based, luminescence; Mu-type opioid receptor (Homo sapiens) + Delta-type opioid receptor (Homo sapiens), …; cell-based MOR-DOR heterodimer luminescence, inverse agonism; inhibition, % at 9.3 µM; 340,000 tested, 0.21% active; AID 504357, 2011; in the data active means inhibition above about 22%, passing the limit was not always enough;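 further: 0% = cells with DMSO and 100% = wells without cells with DMSO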
# NALP1 inh: NALP1 inflammasome inhibitors in reconstituted yeast, colorimetric, S. cerevisiae, triplicate retest; inhibition, % at 10 µM; 280,000 tested, 0.61% active; AID 2071, 2009; S. cerevisiae NALP1/ASC/caspase-1 growth, X-gal OD620, 72 h; in the data active means inhibition mostly above about 24%, no sharp cut-off; inactive means mostly below about 32%
# MOR-DOR ag-2: OPRM1-OPRD1 heterodimerization promoters, counter-screen for HTR5A agonist project, cell-based, luminescence. shares compounds with HTR5A ag ctr. U2OS counter-screen cells, complementation luminescence, 3 h. activation, % at 9.3 µM. 800 tested, 13% active
# HTR5A ag confirm: HTR5A agonists, retest of hits, confirmation, cell-based, luminescence; shares compounds with HTR5A ag ctr; HTR5A agonist cell assay; activation, % at 9.3 µM; 800 tested, 17% active; in the data active means activation above about 17%;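 further: 0% = cells with vehicle only and 100% = full reference agonist response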
# An asterisk follows results filed as active; · = no result given; ! = a repeat was not active. Most compounds without a hit are left out; they make up all but 1.6% or so of the library. Unless noted, no stated cut-off is given here; in the data, active means activation above about 18%; inactive means the rest.
SMILES,MOR-DOR ag-1,HTR5A ag ctr,HTR5A inv ctr,PolyA inhibitor,MOR-DOR inv ag,NALP1 inh,MOR-DOR ag-2,HTR5A ag confirm
COc1cccc(CNC(=O)Cc2ccc(-c3ccccc3)cc2)c1,0,0,0,7,-2,-11,·,·
O=C(NCC1CCCO1)c1ccc(Oc2ccc([N+](=O)[O-])cc2Cl)cc1 (stereo unspecified),3,17*,-49,-5,-25,19,-4,-8
Cc1ccc2cc(CCNS(=O)(=O)c3ccc(Br)cc3)c(=O)[nH]c2c1C,1,7,-15,-7,-3,-3,·,·
Cc1ccc(-c2nnc(CCC(=O)NCC3C4CC5CC(C4)CC3C5)o2)s1 (stereo unspecified),-1,-3,9,-31,3,1,·,·
Cc1cc(O)c(C(C)C)cc1C1(c2cc(C(C)C)c(O)cc2C)OC(=O)c2ccccc21,13,20*,-5,-1,-65,-3,6,13
CCOC(=O)NC(=O)CSc1nnc(C2CC2)n1Cc1ccco1,-2,5,-14,0,11,6,·,·
Cc1cccc(C(=O)Nc2sc(C)c(-c3ccccc3)c2C#N)c1,7,17*,-22,-3,-40,9,2,3
CC(CCc1ccccc1)NC(=O)COC(=O)c1ccccc1O (stereo unspecified),-2,3,-7,-13,10,29,·,·
CC(C)(C)CC(C)(C)SSc1n[nH]c(=S)s1,-2,-3,11,·,12,·,·,·
Cc1ccccc1CC1CCN(CCCNC(=O)Nc2ccccc2)CC1,-1,4,-14,3,3,-11,·,·
COc1ccc(CCN2CCCn3c2nc2c3c(=O)n(C)c(=O)n2C)cc1OC,-3,1,-6,9,18,-7,·,·
COc1cc(/C=C/C(=O)O)cc(OC)c1OC,-1,39*,-138,-17,4,11,1,-4
CC1=CC(=O)Nc2ccccc2S1,-5,0,0,·,22,·,·,·
COc1ccc(CN(C(=O)c2oc3ccc(F)cc3c2C)C2CCS(=O)(=O)C2)cc1 (stereo unspecified),2,-1,4,-11,-9,2,·,·
CCn1c(NC(=O)c2cccc(Cn3cc(Cl)cn3)c2)nc2ccccc21,0,20*,-51,-7,0,-13,6,12
COc1ccc(S(=O)(=O)N2CCC(C(=O)NCCC(=O)Nc3cccc(OC)c3)CC2)cc1,-4,3,11,-4,18,-1,·,·
COc1ccc2[nH]c3c(c2c1)CCNC3C1CC=C(C)CC1 (stereo unspecified),1,34*,-51,4,-7,24,5,51*
O=C(O[C@H]1[C@H](Oc2ccccc2COC(=O)C2(O)C=CCCC2=O)O[C@H](CO)[C@@H](O)[C@@H]1O)c1ccccc1 (stereo partly specified),·,·,·,-13,·,·,·,·
CCC(=NNC(=O)c1ccc2c(c1)nc(C)n2CC)c1cc(F)ccc1O,-3,18*,-71,·,15,·,0,0
CN1C[C@H](C(=O)N[C@]2(C)O[C@@]3(O)[C@@H]4CCCN4C(=O)[C@H](Cc4ccccc4)N3C2=O)CC2c3cccc4[nH]cc(c34)C[C@H]21 (stereo partly specified),1,45*,-162,·,-3,·,-2,48*!
CC(C)(CO)NCC(O)Cn1cc(C=O)c2ccccc21 (stereo unspecified),-1,4,3,-4,4,13,·,·
NNC(=O)c1cc2c(s1)-c1cc(Cl)ccc1SC2,·,·,·,2,·,·,·,·
COc1ccc(N(Cc2ccccc2)S(=O)(=O)c2cccc(C(=O)Nc3ccccn3)c2)cc1,-4,19*,-48,·,15,·,4,1
Cc1ccc(NC(=O)C/C(N)=N/OC(=O)c2ccccc2)cc1,9,15*,-21,10,-48,7,6,2
COc1ccc(/C=N/NC(=O)c2ccn[nH]2)cc1COc1ccc(Cl)cc1Cl,7,26*,-67,26,-44,3,1,-1
